Measurements reported in PubChem BioAssay.

Target: Tumor necrosis factor receptor superfamily member 10B (Homo sapiens) (UniProt O14763)
Sequence (O14763 whole entry, looked up): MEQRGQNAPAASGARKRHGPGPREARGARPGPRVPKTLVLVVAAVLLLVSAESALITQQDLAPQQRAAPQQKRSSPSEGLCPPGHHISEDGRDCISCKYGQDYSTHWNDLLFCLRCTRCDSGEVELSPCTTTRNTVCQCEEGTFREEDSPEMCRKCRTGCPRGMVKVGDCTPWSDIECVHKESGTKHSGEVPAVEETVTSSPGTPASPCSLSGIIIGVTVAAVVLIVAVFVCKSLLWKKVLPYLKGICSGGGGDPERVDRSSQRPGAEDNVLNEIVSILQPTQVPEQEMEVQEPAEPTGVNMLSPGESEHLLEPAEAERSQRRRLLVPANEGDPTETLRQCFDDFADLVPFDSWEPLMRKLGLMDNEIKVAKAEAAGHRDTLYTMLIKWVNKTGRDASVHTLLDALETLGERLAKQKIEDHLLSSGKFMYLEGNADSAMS
Assay: caspase-8 TRAIL sensitization, hit retest, confirmation, cell-based, NB7+caspase-8, with/without TRAIL, luminescence panel (AID 651596)
Details: NB7 neuroblastoma + caspase-8, TRAIL sensitization, luminescence viability, with TRAIL, mean of runs, at 10 µM, stronger effect = higher value; in the data active means activity above about 50%; inactive means the rest
With `c1ccc2nc(-c3nc4ccccc4o3)ccc2c1` the activity was 79.6%. `CN(NC(=O)C(C)(C)C)c1nc(-c2ccccc2)nnc1C(F)(F)F` gave an activity of 43.9%. In the case of `CCCCNC(=O)c1cn(C)c2ccc(S(=O)(=O)N3CC(C)CC(C)C3)cc2c1=O` (stereo not given), the activity is reported as 42.1%. `COc1ccc(CC(=O)Nc2cccc(-c3nnc(-c4ccccc4)o3)c2)cc1OC` gave an activity of 78.9%. Molecule `c1ccc(-c2nnc3sc(CN4CCC5(CC4)OCCO5)cn23)cc1` has an activity of 57.7%. Molecule `C/C=C/c1ccc(OCCCNC2CCCC2)c(OC)c1` has an activity of 1.5%. For `Cc1ccsc1C(=O)Nc1ccc2c(c1)OCCO2`, the activity was 53.2%. `CN(C)CCCN(C(=O)c1cc2cc([N+](=O)[O-])ccc2s1)c1nc2cc3c(cc2s1)OCCO3` gave an activity of 92.2%. Molecule `O=C(Nc1nc2ccccc2[nH]1)c1ccccc1OC(F)F` has an activity of 76%. `Cc1ccc(-c2nn(CC(=O)NCc3cc(-c4nn(C)c(=O)c5ccccc45)ccc3C)c(=O)c3ccccc23)cc1` gave an activity of 90.9%. `Cc1cc(Br)c(OCc2ccc(C(=O)N/N=C/c3ccc[nH]3)cc2)c(Br)c1` showed an activity of 72.8%. In the case of `CCOC(=O)Cc1csc(NC(=O)c2cc3c(s2)CCCC3)n1`, the activity is reported as 56.7%. Work on `Cc1ccc2nc(N(CCCN(C)C)C(=O)c3ccc(S(=O)(=O)N4CCc5ccccc5C4)cc3)sc2c1` yielded an activity of 55.4%. `COc1ccccc1NC(CC(=O)c1ccccc1)C(=O)OCC(=O)c1ccc(Br)cc1` (stereo not given) showed an activity of 65.4%. `Cc1ccccc1Oc1cc(-n2ncc(Cl)c(Cl)c2=O)ncn1` showed an activity of 99.7%. For `CCc1sc(C(=O)N2CCc3ccccc32)cc1C`, the activity was 46.1%. In the case of `O=C(Nc1ccc2c(c1)CCC2)c1ccc(F)cc1`, the activity is reported as 49.5%. For `Nc1nc(=S)c2ncn([C@@H]3O[C@H](CO)[C@@H](O)[C@H]3O)c2[nH]1`, the activity was 70.6%. `Cc1nc2cc(NC(=O)Nc3ccccc3Cl)ccc2n1C` showed an activity of 78.5%. For `O=C(Nc1ccc2nc(-c3ccco3)[nH]c2c1)c1cccs1`, the activity was 72.4%. Work on `Cc1cc(NC(=O)c2cc3n(n2)C(C(F)(F)F)CC(c2ccco2)N3)no1` (stereo not given) yielded an activity of -11.1%. Molecule `O=C(CNC(=O)c1ccccc1F)N/N=C/c1cc(Br)ccc1OC(=O)/C=C/c1ccco1` has an activity of 3.4%. In the case of `O=C(N/N=C\c1cccc(OC(=O)c2ccco2)c1)c1ccc2c(c1)OCO2`, the activity is reported as 83%. For `COc1ccc(N2C(N)=NC(N)=NC2(C)C)cc1`, the activity was 78.6%. `Cc1nc2cc(-c3ccccc3)nn2c(N)c1-c1ccccc1` showed an activity of 59%. `CCN(CC)C(=O)c1nn(-c2ccccc2)c2c1C1CCC2(C)C1(C)C` (stereo not given) showed an activity of 15.1%. `CCOc1ccc2nc(NC(=O)c3cccc(N4C(=O)CCC4=O)c3)sc2c1` showed an activity of 65.7%. `COc1cc(OC)nc(Nc2nc(C(N)Cc3ccc(C(F)(F)F)cc3)cs2)n1` (stereo not given) gave an activity of 33.2%. Molecule `COc1cc(/C=N/NC(=O)COc2ccc(C)cc2)ccc1OC(=O)c1cccs1` has an activity of 58.4%. Work on `COc1ccc(OC)c2sc(N(CCN(C)C)C(=O)/C=C/c3cccs3)nc12` yielded an activity of 95.2%. Work on `Cc1ccccc1C(=O)O/N=C(\N)c1cccc([N+](=O)[O-])c1` yielded an activity of 80.9%. For `Cc1ccnc(NC(=O)c2ccc(Br)s2)c1`, the activity was 52.3%. For `CC(C)c1ccc(C(=O)NC2=NCCS2)cc1`, the activity was 63.5%. `O=[N+]([O-])c1cc(S(=O)(=O)N2CCCCCC2)ccc1F` gave an activity of 83.9%. With `COc1ccccc1C(=O)NNC(=O)c1cccc(O)c1` the activity was 44.2%. `Cc1cc(C)c(C)c(S(=O)(=O)N2CCN(CC(=O)c3c(N)n(Cc4ccccc4)c(=O)n(C)c3=O)CC2)c1C` showed an activity of 76.3%. Molecule `Cc1ccc(CSc2nc3ncccc3[nH]2)cc1` has an activity of 71%. Molecule `Cc1ccc(-c2cc3onc(-c4ccccc4)c3c(=O)n2C)cc1` has an activity of 75%. Work on `CCCCC[C@@H](C)N1C[C@H](COCc2ccccc2)Oc2cc(N3CC[C@@H](N(C)C)C3)ccc2S1(=O)=O` yielded an activity of 13%. With `Clc1ccc(-c2nc3n(n2)Cc2ccccc2-3)cc1` the activity was 65.8%.

Test system: not listed separately
Assay: as above
Details: NB7 neuroblastoma + caspase-8, without TRAIL, luminescence viability, without TRAIL, mean of runs, at 10 µM
`c1ccc2nc(-c3nc4ccccc4o3)ccc2c1` gave an activity of 76%. `CN(NC(=O)C(C)(C)C)c1nc(-c2ccccc2)nnc1C(F)(F)F` showed an activity of 55.6%. With `CCCCNC(=O)c1cn(C)c2ccc(S(=O)(=O)N3CC(C)CC(C)C3)cc2c1=O` (stereo not given) the activity was 41.5%. In the case of `COc1ccc(CC(=O)Nc2cccc(-c3nnc(-c4ccccc4)o3)c2)cc1OC`, the activity is reported as 59.8%. Molecule `c1ccc(-c2nnc3sc(CN4CCC5(CC4)OCCO5)cn23)cc1` has an activity of 60.9%. With `C/C=C/c1ccc(OCCCNC2CCCC2)c(OC)c1` the activity was -12.4%. `Cc1ccsc1C(=O)Nc1ccc2c(c1)OCCO2` gave an activity of 45.1%. For `CN(C)CCCN(C(=O)c1cc2cc([N+](=O)[O-])ccc2s1)c1nc2cc3c(cc2s1)OCCO3`, the activity was 83%. With `O=C(Nc1nc2ccccc2[nH]1)c1ccccc1OC(F)F` the activity was 82.2%. Molecule `Cc1ccc(-c2nn(CC(=O)NCc3cc(-c4nn(C)c(=O)c5ccccc45)ccc3C)c(=O)c3ccccc23)cc1` has an activity of 35.5%. `Cc1cc(Br)c(OCc2ccc(C(=O)N/N=C/c3ccc[nH]3)cc2)c(Br)c1` showed an activity of 86.5%. Work on `CCOC(=O)Cc1csc(NC(=O)c2cc3c(s2)CCCC3)n1` yielded an activity of 58.8%. For `Cc1ccc2nc(N(CCCN(C)C)C(=O)c3ccc(S(=O)(=O)N4CCc5ccccc5C4)cc3)sc2c1`, the activity was 68.3%. In the case of `COc1ccccc1NC(CC(=O)c1ccccc1)C(=O)OCC(=O)c1ccc(Br)cc1` (stereo not given), the activity is reported as 57.2%. Work on `Cc1ccccc1Oc1cc(-n2ncc(Cl)c(Cl)c2=O)ncn1` yielded an activity of 99.5%. Work on `CCc1sc(C(=O)N2CCc3ccccc32)cc1C` yielded an activity of 44.7%. Molecule `O=C(Nc1ccc2c(c1)CCC2)c1ccc(F)cc1` has an activity of 44.1%. Molecule `Nc1nc(=S)c2ncn([C@@H]3O[C@H](CO)[C@@H](O)[C@H]3O)c2[nH]1` has an activity of 73.5%. Work on `Cc1nc2cc(NC(=O)Nc3ccccc3Cl)ccc2n1C` yielded an activity of 78.2%. In the case of `O=C(Nc1ccc2nc(-c3ccco3)[nH]c2c1)c1cccs1`, the activity is reported as 80.6%. `Cc1cc(NC(=O)c2cc3n(n2)C(C(F)(F)F)CC(c2ccco2)N3)no1` (stereo not given) gave an activity of -14.8%. In the case of `O=C(CNC(=O)c1ccccc1F)N/N=C/c1cc(Br)ccc1OC(=O)/C=C/c1ccco1`, the activity is reported as 20.8%. `O=C(N/N=C\c1cccc(OC(=O)c2ccco2)c1)c1ccc2c(c1)OCO2` gave an activity of 74.1%. With `COc1ccc(N2C(N)=NC(N)=NC2(C)C)cc1` the activity was 86.5%. `Cc1nc2cc(-c3ccccc3)nn2c(N)c1-c1ccccc1` gave an activity of 44.4%. Work on `CCN(CC)C(=O)c1nn(-c2ccccc2)c2c1C1CCC2(C)C1(C)C` (stereo not given) yielded an activity of 8.65%. With `CCOc1ccc2nc(NC(=O)c3cccc(N4C(=O)CCC4=O)c3)sc2c1` the activity was 81.5%. `COc1cc(OC)nc(Nc2nc(C(N)Cc3ccc(C(F)(F)F)cc3)cs2)n1` (stereo not given) showed an activity of 77.7%. With `COc1cc(/C=N/NC(=O)COc2ccc(C)cc2)ccc1OC(=O)c1cccs1` the activity was 48.5%. Molecule `COc1ccc(OC)c2sc(N(CCN(C)C)C(=O)/C=C/c3cccs3)nc12` has an activity of 98.8%. Molecule `Cc1ccccc1C(=O)O/N=C(\N)c1cccc([N+](=O)[O-])c1` has an activity of 79.9%. For `Cc1ccnc(NC(=O)c2ccc(Br)s2)c1`, the activity was 53%. Molecule `CC(C)c1ccc(C(=O)NC2=NCCS2)cc1` has an activity of 67.1%. With `O=[N+]([O-])c1cc(S(=O)(=O)N2CCCCCC2)ccc1F` the activity was 72.6%. With `COc1ccccc1C(=O)NNC(=O)c1cccc(O)c1` the activity was 48.4%. `Cc1cc(C)c(C)c(S(=O)(=O)N2CCN(CC(=O)c3c(N)n(Cc4ccccc4)c(=O)n(C)c3=O)CC2)c1C` showed an activity of 79.4%. `Cc1ccc(CSc2nc3ncccc3[nH]2)cc1` showed an activity of 68.2%. `Cc1ccc(-c2cc3onc(-c4ccccc4)c3c(=O)n2C)cc1` showed an activity of 72.3%. In the case of `CCCCC[C@@H](C)N1C[C@H](COCc2ccccc2)Oc2cc(N3CC[C@@H](N(C)C)C3)ccc2S1(=O)=O`, the activity is reported as 43.6%. In the case of `Clc1ccc(-c2nc3n(n2)Cc2ccccc2-3)cc1`, the activity is reported as 76.6%.
